From PubChem
CRFBP-R2 block = blocks CRF-induced signaling of the CRF-BP/CRF-R2 complex | AID 588475 | inhibition, % at 11.8 µM | 0.59% of 350,000 active | HEK293 CRF-R2/CRF-BP, CRF-induced calcium fluorescence;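 active means inhibition of the ligand-induced calcium signal above about 50% at the single tested concentration, limit read from the data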
Cardio protect = myocardial damage modulation in H9c2 cells. H9c2 cardiomyocytes, H2O2 injury protection, ATPLite, 2 h. protection from H2O2 cell death, % at 20 µM. 0.63% of 360,000 active;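 active means compounds giving at least 50% protection of heart cells from peroxide-induced death in the single-dose screen, raw or plate-pattern-corrected value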
hiPSC survival = hiPSC single-cell survival enhancement; ATPlite luminescence; 100% = ROCK inhibitor wells, 0% = DMSO; survival enhancement, % at 20 µM; 0.044% of 360,000 active; AID 602274; in the data active means survival enhancement above about 18%;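 further: cells exposed to compounds for 16 hours before the ATP read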
CRFBP-R2 agonist = agonists of human CRF-binding protein/CRF-R2 receptor complex | 0.46% of 350,000 active | AID 588473 | activation, % at 13.2 µM | HEK293 CRF-R2/CRF-BP, calcium dye fluorescence (FLIPR); percent of saturating CRF peptide response;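 active means activation of at least 50%, plus an integration ratio under a set limit after plate pattern correction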
SKN-1 inh = blocks SKN-1 activity in C. elegans; C. elegans VP596 Pgst-4::GFP/RFP ratio, acrylamide-induced, 24 h; inhibition, % at 21.8 µM; 0.49% of 360,000 active; AID 624304;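 active means interference check ratio from 0.5 to 1.5 plus GFP to RFP signal ratio inhibition reaching or exceeding a fixed threshold, cut at about 30% in these data, passing the limit was not always enough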
TAG inh = reduces triacylglycerol accumulation in H9c2 cells; Nile Red lipid (TAG) fluorescence; cells loaded with 200 µM oleic acid; 0.66% of 230,000 active; inhibition, % at 12.5 µM;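 active means pattern-corrected inhibition of lipid staining of at least 50% with the nuclear-stain viability signal not falling by more than 50%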
Each line names hits and unclear results; the compound was inactive in the other large screens. Sampled rows, rich in hits. Any-hit rate of the full collection: about 2.5%.

CCc1ccc(NC(=O)CSc2nc(N)c(NC(=O)c3ccc(F)c(F)c3)c(=O)[nH]2)cc1	CRFBP-R2 block 52.3
O=S(=O)(/N=C(\c1ccc(F)cc1)N1CCOCC1)c1ccccc1	CRFBP-R2 agonist 50.0
Cc1onc(-c2ccccc2)c1C(=O)OCC(=O)c1ccc[nH]1	none
CCCCn1c(=N)n(CC(=O)c2ccc(Br)s2)c2ccccc21	TAG inh 70
C#CCNC(=O)C[C@@H]1C[C@@]2(C(=O)OCC)CCCC=C2N(CCC2=CCCCC2)C1=O	none (no result: CRFBP-R2 block, Cardio protect, hiPSC survival, CRFBP-R2 agonist, TAG inh)
O=C(COc1ccc2c(-c3ccccc3)cc(=O)oc2c1)N1C[C@H]2C[C@@H](C1)c1cccc(=O)n1C2	none (no result: CRFBP-R2 block, CRFBP-R2 agonist, TAG inh)
O=C(/C=C/Sc1ccccc1)c1ccccc1	SKN-1 inh 81.1 (no result: TAG inh)
C#CCOCCOCCOCCNc1nc(N2CCN(C(=O)CCCCCCCCCCNC(=O)Cn3cc(CCCCCN)nn3)CC2)nc(N2CCN(C(=O)CCCCCCCCCCNC(=O)[C@H]([C@@H](C)CC)n3cc(CCCCCN)nn3)CC2)n1	CRFBP-R2 agonist 89
CC1=C(C(=O)N(C(C)C)C(C)C)CC(CC(=O)NCc2ccco2)C(=O)N1Cc1ccc(F)cc1 (stereo not drawn)	none (no result: CRFBP-R2 block, CRFBP-R2 agonist, TAG inh)
CC(=O)NNS(=O)(=O)c1ccc(-c2cc(C(F)(F)F)n(C)n2)s1	none
CCOC(=O)c1c2c3c(c(Cl)ccc3[nH]c1=O)C(=O)c1ccccc1-2	Cardio protect 60.2 (no result: TAG inh)
CCOc1ccc(N=c2scc(-c3ccc(OC)cc3)n2CCO)cc1	CRFBP-R2 block 80
NC(COCc1ccccc1)c1csc(NC(=O)Nc2cccc(Cl)c2)n1 (stereo not drawn)	none (no result: CRFBP-R2 block, CRFBP-R2 agonist)
COc1cc(C(=O)N2CCCCC2c2cc(C(=O)Nc3ccccc3Cl)no2)cc(OC)c1C (stereo not drawn)	none (no result: CRFBP-R2 block, CRFBP-R2 agonist)
Cc1ccc(N2C(=O)C3C(C(=O)c4ccccc4)=NN(c4ccccc4)C3C2=O)cc1 (stereo not drawn)	CRFBP-R2 agonist 90 (no result: TAG inh)
Cc1ccc(-c2csc(NC(=O)c3ccc(C)o3)n2)cc1	none (no result: TAG inh)
O=C(NCCCO)C(=O)Nc1cc2c3c(c1)CCN3C(=O)CC2	CRFBP-R2 block 78 (no result: TAG inh)
Cn1cccc1C(=O)Nc1nc(-c2ccccn2)cs1	none (no result: TAG inh)
CC(=O)NCc1ccc(C(=O)O)cc1	CRFBP-R2 block 86.0
C=CCN1C(=O)/C(=C\C=C2\N(C)c3ccccc3C2(C)C)SC1=S	CRFBP-R2 agonist 104.2
Cc1ccc(S(=O)(=O)NNC(=O)c2sc(=S)n(C)c2C)cc1	none (no result: TAG inh)
Cc1ccc(C(=O)Nc2nc(-c3ccccn3)cs2)s1	Cardio protect 59
CCC1CCCCN1CCN1C(=O)C2C(C(=O)Nc3ccc(OC)cc3)C3C=CC2(O3)C1C(=O)NC1CCCCC1 (stereo not drawn)	SKN-1 inh 36.7 (no result: TAG inh)
O=C(NNC(=S)NC(=O)C12CC3CC(CC(C3)C1)C2)c1ccncc1	CRFBP-R2 agonist 139.3 (no result: TAG inh)
Nc1ccc(C(=O)N/N=C\c2ccc(OC(=O)c3ccccc3Cl)cc2)cc1	none (no result: TAG inh)
COc1ccc(/C(C)=N/NC(=O)CNC(=O)c2cccnc2)cc1	none (no result: TAG inh)
CCCn1cnc2cc(NCc3cccc(OC)c3O)ccc21	SKN-1 inh 35 (no result: TAG inh)
CN(C(=O)CN1C(=O)/C(=C/c2ccccc2Cl)SC1=S)C1CCS(=O)(=O)C1 (stereo not drawn)	CRFBP-R2 block 53 (no result: TAG inh)
Cc1ccccc1C(=O)Nc1ccc(C(=O)N/N=C/c2ccc(O)cc2)cc1	none (no result: TAG inh)
COc1cccc2cc(-c3nc(-c4cccs4)cs3)c(=O)oc12	Cardio protect 87
COc1ccc(NC(=O)N(C)C[C@H]2Oc3ccc(NC(=O)Nc4ccc5c(c4)OCO5)cc3C(=O)N([C@H](C)CO)C[C@@H]2C)cc1	none
Cc1cccc(C)c1NC(=O)Cc1cccs1	CRFBP-R2 block 78
O=C(N/N=C/c1ccc(O)cc1)Nc1cccc2nsnc12	Cardio protect 58
O=C(CSC1=NNC(c2ccccn2)S1)Nc1ccccc1 (stereo not drawn)	none
CCOCCn1c(N2CCCC2)nc2c1c(=O)n(C)c(=O)n2C	none (no result: TAG inh)
CCc1sc(C(=O)Nc2nc(-c3ccccn3)cs2)cc1C	Cardio protect 51
CCCN(C(=O)C1CC(=O)N(c2ccccc2C(C)CC)C1)C1CCS(=O)(=O)C1 (stereo not drawn)	none
O=C(Nc1nc(-c2ccccc2)cs1)c1cccs1	SKN-1 inh 63
O=C(CN1C(=O)C2CC=CCC2C1=O)Nc1nc(-c2ccc(F)cc2)cs1 (stereo not drawn)	Cardio protect 58
CC(C)(CNC(=O)c1ccc(Br)o1)CNC(=O)c1ccc(Br)o1	CRFBP-R2 block 76 (no result: TAG inh)
O=S(=O)(NC1CCCCC1N1CCN(c2ccccc2F)CC1)c1ccc(Cl)cc1 (stereo not drawn)	CRFBP-R2 agonist 93 (no result: TAG inh)
Cc1cn([C@H]2C[C@H](O)[C@@H](CCC(=O)NCC(c3ccccc3)c3ccccc3)O2)c(=O)[nH]c1=O	none (no result: CRFBP-R2 block, CRFBP-R2 agonist, TAG inh)
O=c1cc(O)nc(SCc2ccccc2)n1-c1ccc(Cl)cc1	none
Cc1cccc(NC(=O)CSc2nc3[nH]ncc3c(=O)[nH]2)c1C	CRFBP-R2 block 50.6 (no result: TAG inh)
O=C(OCC(=O)N1CCN(c2ccccc2)CC1)c1ccccn1	CRFBP-R2 block 53
Cn1c(=O)[nH]c(=O)c2c1nc(NCCc1ccccc1)n2CC(O)COc1ccccc1 (stereo not drawn)	Cardio protect 60 (no result: TAG inh)
COc1ccc(N=C2C(=O)Nc3c(C)cccc32)cc1	CRFBP-R2 block 94 (no result: TAG inh)
COCC(=O)Nc1sc2c(c1C(=O)OC)CCCC2	SKN-1 inh 34
Cc1ccc2nc(NCC(=O)O)nc(-c3ccccc3)c2c1	none (no result: TAG inh)
COc1ccc(NC(=O)CSc2nnc(CNC(=O)c3ccco3)o2)c(OC)c1	none
Cc1nc2nc(C)c(C)nc2nc1C	none (no result: CRFBP-R2 block, CRFBP-R2 agonist)
O=C(CSc1nc2ccccc2c(=O)[nH]1)Nc1cccc([N+](=O)[O-])c1	Cardio protect 52.8
CC(C)(C)NC(=O)C1c2ccccc2OCC(=O)N1Cc1ccccc1 (stereo not drawn)	none (no result: CRFBP-R2 block, Cardio protect, CRFBP-R2 agonist, TAG inh)
C[C@H](CO)N1C[C@H](C)[C@@H](CN(C)S(=O)(=O)c2ccccc2)Oc2ccc(NC(=O)Nc3ccccc3)cc2C1=O	Cardio protect 75.6
O=C(CSc1ncc(-c2ccc(F)cc2)n1Cc1ccco1)Nc1nccs1	none
O=C(Nc1cccc(Oc2ccccc2)c1)C1Cc2c(-c3ccccc3)ccnc2O1 (stereo not drawn)	none (no result: CRFBP-R2 block, CRFBP-R2 agonist)
O=C(CNC(=O)c1cccc(Br)c1)N/N=C/c1cccs1	none (no result: TAG inh)
COc1cc2ccccc2cc1C(=O)OCC(=O)c1c(N)n(C)c(=O)n(C)c1=O	none
COCCCNC(=O)C(=O)Nc1cc2c3c(c1)CCN3C(=O)CC2	none (no result: TAG inh)
CCCn1c(=O)c(C(=O)Nc2ccccc2)c(O)c2ccccc21	Cardio protect 57
CCOc1cc(CNC2CCCC2)cc(Cl)c1OCc1ccccc1	SKN-1 inh 56
O=C1NCC(c2ccccc2)C1C(=O)N/N=C\c1ccc(-c2cccc(Cl)c2Cl)o1 (stereo not drawn)	SKN-1 inh 36 (no result: TAG inh)
COC(=O)c1ccc(CSc2nc3c(c(=O)[nH]2)CCC3)cc1	none (no result: CRFBP-R2 block, CRFBP-R2 agonist)
